Screening results as filed in PubChem.
The entries come from a sample that favours hits as a whole.
AMA1 RON2 block: inhibitors of Plasmodium falciparum AMA1-RON2 interaction | AlphaScreen AMA1-biotinylated RON2 peptide binding | Potency, µM (highest dose often 58.2 µM), inactives show at the highest dose activity change, negative = inhibition, actives largely listed as inhibitors | 360,000 tested, 0.2% active; active means well fitted inhibition curve with a large enough effect; inconclusive means small, poorly fitted or top-dose-only effect; inactive means no such curve, though single readings can be large or run the other way;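 further: potency means the concentration at half of the fitted maximal effect; 0% = vehicle wells and -100% = peptide control; nearly all actives have a fitted effect of over 45% in size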
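AMA1 (3D7) with his tag at 25 nM final met compounds first, then biotinylated RON2 peptide at 25 nM; detection used donor plus acceptor beads, 10 µg/mL apiece, read by AlphaScreen after 30 min at room temperature.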
Lassa entry inh: blocks Lassa virus binding to or entry into cells; Potency, µM (series often up to 37.9 µM), for the others: top-dose activity change, negative = inhibition, hits mostly inhibitors; Lassa virus pseudotype entry inhibition, cell reporter; 300,000 tested, 1.2% active; calls by dose curve; tested in HEK293 cells; further: potency means the concentration at half of the fitted maximal effect; on the % scale 0 is the no-effect control and ±100 the full control effect; nearly all actives have a fitted effect of over 50% in size
Shiga toxin inh: inhibitors of Shiga toxin in Vero cells. Vero cells, Shiga toxin protein synthesis inhibition reporter. inhibition, % at 38.7 µM. 290,000 tested, 9.2% active; in the data active means inhibition mostly above about 28%, no sharp cut-off; inactive means mostly below about 43%; further: 0% is about no effect
CHX counter: counter-screen hit for Shiga toxin inhibitors, cycloheximide; cell reporter, cycloheximide protein synthesis inhibition counterscreen; max response, %; 300,000 tested, 12% active; AID 2314; in the data active means max response mostly above about 13%, no sharp cut-off; inactive means mostly below about 14%; further: read at 38.3 µM for the half of the compounds with a filed dose; 0% is about no effect
Marburg entry inh: inhibitors of Marburg virus binding or cell entry. AID 540276. Marburg virus pseudotyped entry inhibition, cell reporter. 300,000 tested, 1.8% active. Potency, µM (doses to about 37.8 µM), inactives show at the top dose activity change, negative = inhibition, hits mostly inhibitors; calls by dose curve; tested in HEK293 cells; further: potency means the concentration at half of the fitted maximal effect; on the % scale 0 is the no-effect control and ±100 the full control effect
* = called active by the depositor; ? = inconclusive; nt = not tested or not shown; + = active, no number; ! = not confirmed by another sample; [ ] = remark or other dose.

SMILES	AMA1 RON2 block	Lassa entry inh	Shiga toxin inh	CHX counter	Marburg entry inh
O=C(Nc1ccccc1C(=O)Nc1nnc(C(F)(F)F)s1)c1ccccc1	-7%	10µM*	-1	-2	4µM*
COc1ccc(Nc2cc(C(=O)NCCCN(C)C3CCCCC3)c3ccccc3n2)cc1	nt	?	nt	nt	10µM*
COc1ccc(C(=O)N2CCCC(CCC(=O)NCc3ccccc3F)C2)c(OC)n1 (stereo not drawn)	9%	7%[46.1 µM]	8	23*	-9%[46.1 µM]
Clc1ccc(OCc2cn3ccccc3n2)c2ncccc12	0%	-3%	90*	37*	?
CCOC(=O)COc1c(OC)cc(Cl)cc1C1Nc2ccccc2C(=O)N1c1cccc(C)c1 (stereo not drawn)	-5%	-28%	25	11	-8%
CCc1nnc(NC(=O)C2=CCN(S(=O)(=O)c3ccc(F)cc3)CC2)s1	-3%	nt	-7	3	nt
Cc1ccc(CNC(=O)CSc2c3c(nc4cc(Cl)ccc24)CCCC3)o1	6%	21µM*	-11	2	?
CCCCOC(=O)Oc1ccc2c(=O)c(Oc3cc(C)cc(C)c3)coc2c1	3%[2.32 µM]	9%	-10	-1	?
O=C(c1cc(-c2cccs2)on1)N1CCc2ccccc2C1	11%	15%	47*	18	14%
Cc1cc(=O)n2nc(N3CCC(C(=O)Nc4ccc(C(C)C)cc4)CC3)sc2n1	nt	28%[46.1 µM]	nt	nt	2%[46.1 µM]
COc1cc(NC(=O)c2noc3c2CCCC3)c(OC)cc1Cl	-4%	8%	-10	1	-1%
COc1ccc(Cn2nnnc2C(c2ccccc2)N2CCN(C3CCCC3)CC2)cc1 (stereo not drawn)	-4%	-6%	3	-4	7.1µM*!
c1ccc(Cn2nc(-c3ccccc3)nc2-c2ccccc2)cc1	-8%[11.6 µM]	?	52*	54*	?
COc1ccc(C(CNC(=O)C(C)c2ccc3cc(OC)ccc3c2)N(C)C)cc1 (stereo not drawn)	-5%	?	18	4	?
CCNC(=S)N/N=C(\C)c1cc2ccccc2o1	10%	3%	10	18*	25%
O=C1CCCN1CCC(=O)N1CCCC(CO)(Cc2ccccc2)C1 (stereo not drawn)	0%	14%[46.1 µM]	74*	55*	?
COc1ccccc1CNC(=O)COC(=O)/C=C/c1ccc2c(c1)OCO2	10%[11.6 µM]	-8%	nt	nt	?
O=S(=O)(Cc1cc(-c2ccccc2)no1)c1ccccc1	?	-1%[46.1 µM]	65*	34*	?
COc1ccccc1OCC(=O)N/N=C1\CCCCc2ccccc21	9%	?	19	17*	-6%
Cc1ccc(Nc2nc(N)nc(CN3CCCCCC3)n2)cc1	-15%	0%	10	-1	5%
COc1cccc(C2=CC(c3cccc(OC)c3OC(F)F)n3nnnc3N2)c1 (stereo not drawn)	8%	-1%	8	17*	-22%
O=C(CCCOc1ccccc1)Nc1ncccn1	-1%	-8%	38*	32*	?
O=C(Nc1cccnc1Cl)c1cccnc1Cl	?	?	-11	-4	8%
COc1ccccc1N1CCN(C(=O)/C=C/c2ccc(C)cc2)CC1	-5%	14%	4	5	?
Cc1ccc2onc(CC(=O)N3CCN(c4cc(Cl)ccc4C)CC3)c2c1	nt	6%[46.1 µM]	nt	nt	nt
SMILES	AMA1 RON2 block	Lassa entry inh	Shiga toxin inh	CHX counter	Marburg entry inh
Cc1ccc(-n2cc(CNCCn3nc(C)cc3C)c(-c3ccc(F)cc3)n2)cc1	-5%	?	34	-1	?
Cc1ccc2nc(N3C(=O)C(O)=C(C(=O)c4ccco4)C3c3ccc(O)cc3)sc2c1 (stereo not drawn)	nt	nt	35	16*	nt
Cc1cccc(-n2nc([N+](=O)[O-])c(=NCc3cccnc3)n2O)c1	16%	2%	16	24	-2%
CCOc1ccc(Nc2nc(-c3sc(N)nc3C)cs2)cc1	62%	-2%[46.1 µM]	14	14*	?
COc1cccc(/C=C2\SC(=S)N(CCC(=O)Nc3ccc(O)cc3)C2=O)c1	0%	nt	47*	30*	nt
CCC(c1ccccc1)c1nc(-c2cccnc2)no1 (stereo not drawn)	12%	?	-8	0	-13%
CCC(=O)N1CCc2cc(Br)cc(S(=O)(=O)CCC(=O)N(C)c3cccc(C)c3)c21	nt	1%[46.1 µM]	nt	nt	-5%[46.1 µM]
C=CCOC(=O)/C(=C/c1cccc2ccccc12)NC(=O)c1ccccc1	0%	-1%	92*	66*	0%
COc1ccc(-c2cc(C(=O)Nc3nc4ccccc4s3)c3ccccc3n2)cc1OC	16%	?	43*	16*	?
COc1ccc(NC(=O)CCSc2ccc(F)cc2)cc1	-9%	-20%[46.1 µM]	57*	34*	?
O=C(NCCOc1ccc(Cl)cc1)c1cccc(S(=O)(=O)N2CCCC2)c1	11%	nt	nt	nt	nt
CC(=O)N1c2ccccc2S(=O)(=O)c2c1ccc1ccccc21	25%	5%	nt	nt	-8%
COc1ccc2nc3ccccc3nc2c1	-6%	nt	69*	40*	nt
Cc1cc(C)c(OCC(=O)Nc2nnn(C)n2)c(Br)c1	-9%	-6%	2	-3	3%[46.1 µM]
Cc1ccc(SCC(=O)c2ccc(CC(=O)O)s2)cc1	15%	?	24	20*	17%[46.1 µM]
CCCC1Oc2ccccc2C(=O)N(CC(=O)c2ccc3c(c2)OCCO3)C1=O (stereo not drawn)	-1%	?	29	21*	?
CC(C)C(=O)Nc1ccc(-c2nc3cccnc3o2)cc1	-4%	?	+	33*	?
COc1ccc(C/C(C)=N/NC(=S)Nc2ccccc2F)cc1	46%	?	91*	54*	13%[46.1 µM]
COc1ccc(-c2cc(C(=O)Nc3ccc(C#N)cc3)no2)cc1	nt	0%[46.1 µM]	nt	nt	-14%[46.1 µM]
Cc1cc(F)ccc1NC(=O)CS(=O)(=O)c1cccc2nsnc12	nt	0%[46.1 µM]	-5	-5	nt
Cc1cc(/C=C2/C(=O)NN(c3ccccc3)C2=O)c(C)n1-c1ccc(O)cc1	-29%	?	13	18	7.1µM*
COc1ccc(CCNC(=O)CSc2ccc(-c3cccs3)nn2)cc1OC	-16%	?	-12	6	12%[46.1 µM]
OCc1cn(-c2ccccc2)nc1-c1ccc2c(c1)OCCO2	-13%	?	101*	45*	?
CC(=O)Nc1ccc(C(=O)N2CCCCC2c2cc(C(=O)NCc3cccnc3)no2)cc1 (stereo not drawn)	-3%	nt	nt	nt	nt
O=[N+]([O-])c1cccc(CSc2nc3ccccc3[nH]2)c1	-23%	?	38	13*	?
SMILES	AMA1 RON2 block	Lassa entry inh	Shiga toxin inh	CHX counter	Marburg entry inh
COc1ccc(C(=O)Nc2cnn(Cc3c(F)cccc3Cl)c2)cc1OC	-7%	nt	20	12*	nt
CCn1nc(C)c(/C=N/NC(=O)CSc2ccccn2)c1C	-13%	26%	63*	32*	?
CCOc1ccc(C(=O)Nc2ccc3nn(-c4ccc(OC)c(Cl)c4)nc3c2)cc1	nt	7%[46.1 µM]	nt	nt	nt
Cc1nonc1C(=O)N/N=C/c1cccc(O)c1	6%	7%	65*	54*	7%
Cc1ccc(SCc2nc(-c3ccncc3)no2)cc1	16%	-4%	66*	20*	?
Cc1cnc(CNC(=O)c2ccc3oc(Cc4ccccc4)nc3c2)[nH]1	30%	nt	12	21	nt
CCN(CC)c1nc2ccccc2[nH]1	4%	22%	-28	-3	?
CCc1ccccc1NC(=O)N1CCCc2ccccc21	4%	10%[46.1 µM]	59*	43*	13%[46.1 µM]
OC1c2c(F)cccc2N=C2CCCCN21 (stereo not drawn)	0%	nt	nt	nt	nt
